Measured values as given in PubChem BioAssay (EPA / NIEHS).
Calls of active or inactive are those of the source. The calls were made as follows: active = hit-call score of the fitted dose curve at least 0.9, where 1 is the maximum; inactive = score below 0.9.

Experiment: ATG_CRE_CIS: Attagene CIS-FACTORIAL HepG2 Assay for human cAMP Responsive Element (CRE) binding protein 3 (AID 2282926)
Settings: HepG2 CRE cis-reporter, Attagene multiplexed mRNA; actives raise or lower the signal
Summary of the method: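 Liver-derived HepG2, transfected with a CRE-containing reporter panel, exposed 24 h; transcript levels sized and quantified by capillary electrophoresis of labelled amplicons; signal changes either way referenced to vehicle.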

Row | Structure (SMILES) | outcome | AC50
1 | CCCSP(=S)(OCC)Oc1ccc(Cl)cc1Cl (centres undefined) | inactive | –
2 | CCC[CH2][Sn]([CH2]CCC)([CH2]CCC)[CH2]CCC | inactive | –
3 | Cc1cc(Cl)ccc1O | inactive | –
4 | O=[N+]([O-])c1cccc2ccccc12 | inactive | –
5 | ClCCCCl | inactive | –
6 | CNC(=O)CSP(=O)(OC)OC | inactive | –
7 | N#Cc1ccccc1N | inactive | –
8 | Cc1ccc2nc3sc(=O)sc3nc2c1 | – | 6.6 µM (active)
9 | O=C(O)c1cc(I)cc(I)c1I | inactive | –
10 | O=C(NC(=O)c1c(F)cccc1F)Nc1cc(Cl)c(F)c(Cl)c1F | inactive | –
11 | CCN(CCO)CCO | inactive | –
12 | C1CN2CCN1CC2 | inactive | –
13 | C=C(C)[C@@H]1CC=C(C=O)CC1 | inactive | –
14 | CC1(C)[C@H](/C=C2\CCSC2=O)[C@@H]1C(=O)OCc1coc(Cc2ccccc2)c1 | inactive | –
15 | O=c1nc(O)n(Cl)c(=O)n1Cl | inactive | –
16 | [F][Sn]([c]1ccccc1)([c]1ccccc1)[c]1ccccc1 | – | 0.321 µM (active)
17 | O=C1C[C@@H]2OCC=C3CN4CC[C@]56c7ccccc7N1[C@H]5[C@H]2[C@H]3C[C@H]46 | inactive | –
18 | C=CC(=O)NC(C)(C)CC(C)=O | inactive | –
19 | OCCCCO | inactive | –
20 | N#CS | inactive | –

Row | Structure (SMILES) | outcome | AC50
21 | OC(c1ccc(Cl)cc1)(c1ccc(Cl)cc1)c1cccnc1 | inactive | –
22 | O=[N+]([O-])c1ccccc1O | inactive | –
23 | CCOc1cc(C=O)ccc1O | inactive | –
24 | C=CCOC(F)(C(F)(F)F)C(F)(F)F | inactive | –
25 | Cc1cc(Cl)ccc1OC(C)C(=O)O (centres undefined) | inactive | –
26 | Brc1ccc(Br)cc1 | inactive | –
27 | CNC(=O)N(C)c1nc2ccccc2s1 | inactive | –
28 | O=[N+]([O-])c1cc([As](=O)(O)O)ccc1O | inactive | –
29 | Cc1c([N+](=O)[O-])c(C)c([N+](=O)[O-])c(C(C)(C)C)c1[N+](=O)[O-] | inactive | –
30 | CCCSP(=S)(OCC)Oc1ccc(SC)cc1 (centres undefined) | inactive | –
31 | C#C[C@]1(O)CC[C@H]2[C@@H]3CCC4=CC(=O)CC[C@]4(C)[C@H]3CC[C@@]21C | inactive | –
32 | O=NN1CCCCCCC1 | inactive | –
33 | BrCCCCBr | inactive | –
34 | CC(C)CP(=S)(S)CC(C)C | inactive | –
35 | O=c1[nH]c(=O)n(Cl)c(=O)n1Cl | inactive | –
36 | CC(C)=CC1C(C(=O)OCc2cccc(Oc3ccccc3)c2)C1(C)C (centres undefined) | inactive | –
37 | CCOP(=S)(OCC)Oc1ccc(Cl)cc1Cl | inactive | –
38 | CCN(CC)C(=O)C(Cl)=C(C)OP(=O)(OC)OC | inactive | –
39 | CC(C)(C1CCC(O)CC1)C1CCC(O)CC1 (centres undefined) | inactive | –
